Test [1] is described as follows: ATG_GLI_CIS: Attagene CIS-FACTORIAL HepG2 Assay for human Zinc Finger Protein GLI1 (AID 2282945). The note with it: HepG2, Attagene cis-factorial reporter mRNA, GLI element; actives raise or lower the signal. The method, boiled down:
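Bidirectional curve fits relative to DMSO, using reporter mRNA levels from RT-PCR plus capillary electrophoresis. Cells were HepG2 transiently carrying cis-regulated reporter constructs, harvested 24 h after dosing.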

Test [2] is described as follows: ATG_GRE_CIS: Attagene CIS-FACTORIAL HepG2 Assay for human Glucocorticoid Response Elements (GRE) (AID 2282947). To be noted: HepG2 GRE cis-reporter, Attagene multiplex mRNA; actives raise or lower the signal. The procedure, abridged: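 Multiplexed cis-reporter mRNA induction, HepG2, 24 h post-dose. RT-PCR, FAM-labelled, HpaI-digested amplicons by CE. Bidirectional fit vs DMSO.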

A short description of test [3]: ATG_ISRE_CIS: Attagene CIS-FACTORIAL HepG2 Assay for human Interferon Regulatory Factor 1 (IRF1) binding to an Interferon-Stimulated Response Element (ISRE) (AID 2282948). To be noted: HepG2 ISRE cis-reporter (Attagene), mRNA transcription readout; actives raise or lower the signal. The procedure, abridged:
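Endogenous transcription factor activity read as reporter transcript abundance via RT-PCR and capillary electrophoresis. HepG2 cells transiently transfected, 24 h chemical exposure. Gain or loss fitted against DMSO baseline.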

Test [4] is described as follows: ATG_M_32_CIS: Attagene CIS-FACTORIAL HepG2 Assay for M32 Transcription Factor (Internal Marker) (AID 2282949).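 Further: background control marker of the multiplexed CIS panel rather than a real target.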 To be noted: HepG2 Attagene cis-factorial M32 reporter, mRNA; actives raise or lower the signal. The procedure, abridged: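 Using DMSO as baseline, bidirectional curve fits were applied to reporter mRNA signals. These came from transiently transfected HepG2 cells exposed for 24 h, with RNA analysed by RT-PCR, FAM primer extension, HpaI digestion and CE.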

Test [5] can be described thus: ATG_M_06_CIS: Attagene CIS-FACTORIAL HepG2 Assay for M06 Transcription Factor (Internal Marker) (AID 2282950). The note with it: HepG2 Attagene CIS-FACTORIAL M06 internal marker reporter; actives raise or lower the signal. The procedure, abridged:
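Fluorescence-labelled RT-PCR products from cis-promoter reporter units, cut with HpaI and resolved by capillary electrophoresis, give the signal. Cells are human HepG2, dosed for 24 h. Serves as background control, fitted relative to DMSO.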

In test [6] the target is Hypoxia-inducible factor 1-alpha (Homo sapiens) (UniProt Q16665). Description: ATG_HIF1a_CIS: Attagene CIS-FACTORIAL HepG2 Assay for human Hypoxia Inducible Factor 1 (HIF1A) (AID 2282951). To be noted: HepG2 Attagene cis-factorial HIF1a reporter transcription; actives raise or lower the signal. The procedure, abridged: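 Endogenous-TF cis reporter readout, human HepG2 cells, 24 h incubation; mRNA detected via RT-PCR and capillary electrophoresis fluorescence; DMSO-normalised bidirectional fitting.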

The target of test [7] is Hepatocyte nuclear factor 6 (Homo sapiens) (UniProt Q9UBC0). Kind of test: ATG_HNF6_CIS: Attagene CIS-FACTORIAL HepG2 Assay for human Hepatocyte Nuclear Factor 6 (HNF6) (AID 2282952). The note with it: HepG2 Attagene cis-factorial HNF6 reporter transcription; actives raise or lower the signal. The method, boiled down: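 Using cis-element reporters in HepG2 liver cells, the assay tracks endogenous factor-driven transcription 24 h post-dosing. Signal comes from 6-FAM-labelled, HpaI-digested RT-PCR fragments, with gain or loss scored against DMSO.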

Test [8] has as its target Heat shock factor protein 1 (Homo sapiens) (UniProt Q00613). Kind of test: ATG_HSE_CIS: Attagene CIS-FACTORIAL HepG2 Assay for human Heat Shock Transcription Factor 1 (HSE) (AID 2282953). To be noted: HepG2 HSE cis-reporter, Attagene RNA transcription; actives raise or lower the signal. The method, boiled down: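 After a 24 h incubation with test chemical, transfected HepG2 cells were harvested for RNA; reporter transcripts were measured by RT-PCR and capillary electrophoresis. Values reflect gain or loss of signal relative to DMSO.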

Test [9] can be described thus: ATG_MRE_CIS: Attagene CIS-FACTORIAL HepG2 Assay for human Metal Responsive Element (MRE) (AID 2282954). To be noted: HepG2 MRE cis-reporter transcription, Attagene multiplex; actives raise or lower the signal. The method, boiled down: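 Multiplexed cis-reporter assay in human HepG2 liver cells, 24 h incubation with test chemical. Reporter transcripts measured by RT-PCR and capillary electrophoresis; values from bidirectional curve fitting versus DMSO.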

Test [10] in a line: ATG_PBREM_CIS: Attagene CIS-FACTORIAL HepG2 Assay for human Phenobarbital-responsive Enhancer Module (PBREM) (AID 2282955). To be noted: HepG2 PBREM cis-reporter, Attagene multiplexed transcription; actives raise or lower the signal. The method, boiled down: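 Readout: reporter mRNA, fluorescent RT-PCR fragments separated by capillary electrophoresis. System: HepG2 transiently transfected with cis-regulated reporter units. Exposure: 24 h. Analysis: bidirectional, DMSO baseline.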

Test [11] concerns the target Paired box protein Pax-6 (Homo sapiens) (UniProt P26367). Description: ATG_Pax6_CIS: Attagene CIS-FACTORIAL HepG2 Assay for human Paired Box 6 (PAX6) (AID 2282956). To be noted: HepG2 CIS-FACTORIAL PAX6 reporter transcription, RNA readout; actives raise or lower the signal. The method, boiled down:
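Read-out is reporter transcript level, measured by RT-PCR with fluorescent primer extension and capillary electrophoresis after 24 h dosing of transfected HepG2 cells. Activity in either direction fitted relative to DMSO control.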

A short description of test [12]: ATG_PXRE_CIS: Attagene CIS-FACTORIAL HepG2 Assay for human Pregnane X Receptor Element (PXRE) (AID 2282957). The note with it: HepG2 Attagene CIS-FACTORIAL PXRE reporter, mRNA; actives raise or lower the signal. The procedure, abridged: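 Using HepG2 transfected with multiple reporter transcription units, endogenous factor-driven transcription was scored as reporter mRNA after 24 h exposure.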

Test [13] in a line: ATG_PPRE_CIS: Attagene CIS-FACTORIAL HepG2 Assay for human Peroxisome Proliferator-activated Response Element (PPRE) (AID 2282958). The note with it: HepG2 PPRE cis-element reporter, Attagene transcription factor profiling; actives raise or lower the signal. The procedure, abridged: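 After human HepG2 hepatoma cells were transiently transfected with cis-promoter reporter constructs, they were exposed to test chemicals for 24 hours. Reporter RNA was then reverse-transcribed, PCR-amplified, FAM-labeled, HpaI-digested and quantified by capillary electrophoresis.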

Test [14] in a line: ATG_RORE_CIS: Attagene CIS-FACTORIAL HepG2 Assay for human RAR-related Orphan Receptor Element (RORE) (AID 2282959). The note with it: HepG2 Attagene cis-factorial RORE reporter, mRNA; actives raise or lower the signal. The method, boiled down:
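Measured here: transcript induction of a cis-regulated reporter in HepG2 cells transiently transfected via FuGene 6. After 24 h, RNA was processed by RT-PCR and fluorescent capillary electrophoresis; DMSO defined baseline activity.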

Test [15] in a line: ATG_Sox_CIS: Attagene CIS-FACTORIAL HepG2 Assay for human SRY-box transcription factor (SOX) (AID 2282960). To be noted: HepG2 Attagene cis-factorial SOX reporter, mRNA; actives raise or lower the signal. The procedure, abridged:
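Using transiently transfected HepG2 cells, reporter transcription driven by cis elements was assessed 24 h after dosing. Signal was fluorescence of capillary-separated RT-PCR products, with DMSO defining baseline activity.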

In test [16] the target is Transcription factor Sp1 (Homo sapiens) (UniProt P08047). Kind of test: ATG_Sp1_CIS: Attagene CIS-FACTORIAL HepG2 Assay for human Specificity Protein 1 (Sp1) (AID 2282961). The note with it: HepG2 Sp1 cis-reporter transcription, actives raise or lower the signal. The method, boiled down:
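After transient transfection of HepG2 cells with cis-promoter reporter units and 24 h chemical treatment, reporter transcripts were quantified by RT-PCR and capillary electrophoresis fluorescence. Gain- and loss-of-signal fitted against DMSO.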

A short description of test [17]: ATG_SREBP_CIS: Attagene CIS-FACTORIAL HepG2 Assay for human Sterol Regulatory Element Binding (SREBP) (AID 2282962). The note with it: HepG2 Attagene cis-factorial SREBP reporter, mRNA; actives raise or lower the signal. The procedure, abridged:
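Endogenous SREBP activity read as cis-element-driven reporter transcript in transiently transfected HepG2, 24 h post-dosing; quantified via RT-PCR plus capillary electrophoresis of fluorescent fragments. Gain or loss of signal fitted relative to DMSO baseline.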

The nature of test [18]: ATG_TA_CIS: Attagene CIS-FACTORIAL HepG2 Assay for human TA Basal Promoter (AID 2282964). To be noted: HepG2 Attagene CIS-factorial TA basal promoter reporter; actives raise or lower the signal. The procedure, abridged:
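Multiplexed mRNA reporter assay, HepG2, 24 h. Reporter cDNA amplified, 6-FAM primer-extended, HpaI-cut, CE-sized; DMSO = negative control and baseline.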

In test [19] the target is Signal transducer and activator of transcription 3 (Homo sapiens) (UniProt P40763). Description: ATG_STAT3_CIS: Attagene CIS-FACTORIAL HepG2 Assay for human Signal Transducer and Activator of Transcription 3 (STAT3) (AID 2282963). To be noted: HepG2, Attagene cis-factorial STAT3 reporter transcription; actives raise or lower the signal. The procedure, abridged:
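Cis-factorial format: endogenous transcription factors in HepG2 drive transfected reporter units. After 24 h treatment, reporter RNA was reverse-transcribed, amplified, FAM-labelled and HpaI-digested before CE analysis; activity scored in both directions against DMSO.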

In test [20] the target is Bile acid receptor (Homo sapiens) (UniProt Q96RI1). Kind of test: ATG_IR1_CIS: Attagene CIS-FACTORIAL HepG2 Assay for human Nuclear Receptor Subfamily 1 Group H Member 4 (NR1H4), IR1 submotif (AID 2282946). To be noted: IR1 reporter transcription, actives raise or lower the signal. The method, boiled down:
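HepG2 cells transiently transfected with multiplexed cis-element reporter units read endogenous transcription factor activity. After 24 h compound exposure, reporter mRNA was quantified by RT-PCR, fluorescent labelling, HpaI digestion and capillary electrophoresis; bidirectional fitting versus DMSO baseline.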

The source made the active and inactive calls. How the source made its calls: active means hit-call score of the fitted dose curve at least 0.9, where 1 is the maximum; inactive means score below 0.9.

Transcription factor Sp1 (Homo sapiens), sequence (P08047 whole entry, looked up): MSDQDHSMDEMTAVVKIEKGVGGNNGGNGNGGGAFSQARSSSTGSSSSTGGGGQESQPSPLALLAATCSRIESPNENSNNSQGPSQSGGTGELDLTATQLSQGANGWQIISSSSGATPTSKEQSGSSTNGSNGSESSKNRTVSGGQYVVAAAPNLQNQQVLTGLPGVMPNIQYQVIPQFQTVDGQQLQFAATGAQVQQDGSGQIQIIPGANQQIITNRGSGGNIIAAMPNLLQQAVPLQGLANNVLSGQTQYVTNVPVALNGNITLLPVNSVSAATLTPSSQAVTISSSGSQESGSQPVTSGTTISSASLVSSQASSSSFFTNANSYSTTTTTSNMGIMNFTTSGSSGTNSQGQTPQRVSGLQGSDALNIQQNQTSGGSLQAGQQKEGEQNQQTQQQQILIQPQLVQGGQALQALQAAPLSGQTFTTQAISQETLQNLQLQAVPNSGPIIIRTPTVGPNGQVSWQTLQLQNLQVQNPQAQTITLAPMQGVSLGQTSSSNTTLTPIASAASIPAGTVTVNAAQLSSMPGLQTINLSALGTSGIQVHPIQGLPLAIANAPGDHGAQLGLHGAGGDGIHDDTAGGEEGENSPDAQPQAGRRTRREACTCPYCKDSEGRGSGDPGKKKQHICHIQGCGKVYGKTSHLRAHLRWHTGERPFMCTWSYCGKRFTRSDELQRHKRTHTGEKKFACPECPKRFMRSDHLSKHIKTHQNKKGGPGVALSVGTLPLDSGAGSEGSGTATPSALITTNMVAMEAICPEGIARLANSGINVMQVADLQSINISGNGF
Heat shock factor protein 1 (Homo sapiens), sequence (Q00613 whole entry, looked up): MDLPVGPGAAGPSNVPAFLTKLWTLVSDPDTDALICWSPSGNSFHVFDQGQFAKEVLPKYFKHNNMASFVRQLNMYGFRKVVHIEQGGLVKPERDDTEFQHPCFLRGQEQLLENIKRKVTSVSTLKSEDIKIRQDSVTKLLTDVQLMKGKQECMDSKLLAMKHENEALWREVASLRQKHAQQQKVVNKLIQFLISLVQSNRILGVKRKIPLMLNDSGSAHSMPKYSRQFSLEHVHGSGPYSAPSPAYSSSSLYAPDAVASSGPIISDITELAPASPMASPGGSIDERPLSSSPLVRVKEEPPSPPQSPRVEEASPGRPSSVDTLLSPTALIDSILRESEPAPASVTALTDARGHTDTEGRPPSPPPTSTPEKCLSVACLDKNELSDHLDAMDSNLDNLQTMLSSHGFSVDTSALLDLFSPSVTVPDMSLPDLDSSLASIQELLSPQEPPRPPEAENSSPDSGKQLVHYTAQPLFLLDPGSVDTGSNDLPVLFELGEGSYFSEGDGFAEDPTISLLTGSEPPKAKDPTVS
Hypoxia-inducible factor 1-alpha (Homo sapiens), sequence (Q16665 whole entry, looked up): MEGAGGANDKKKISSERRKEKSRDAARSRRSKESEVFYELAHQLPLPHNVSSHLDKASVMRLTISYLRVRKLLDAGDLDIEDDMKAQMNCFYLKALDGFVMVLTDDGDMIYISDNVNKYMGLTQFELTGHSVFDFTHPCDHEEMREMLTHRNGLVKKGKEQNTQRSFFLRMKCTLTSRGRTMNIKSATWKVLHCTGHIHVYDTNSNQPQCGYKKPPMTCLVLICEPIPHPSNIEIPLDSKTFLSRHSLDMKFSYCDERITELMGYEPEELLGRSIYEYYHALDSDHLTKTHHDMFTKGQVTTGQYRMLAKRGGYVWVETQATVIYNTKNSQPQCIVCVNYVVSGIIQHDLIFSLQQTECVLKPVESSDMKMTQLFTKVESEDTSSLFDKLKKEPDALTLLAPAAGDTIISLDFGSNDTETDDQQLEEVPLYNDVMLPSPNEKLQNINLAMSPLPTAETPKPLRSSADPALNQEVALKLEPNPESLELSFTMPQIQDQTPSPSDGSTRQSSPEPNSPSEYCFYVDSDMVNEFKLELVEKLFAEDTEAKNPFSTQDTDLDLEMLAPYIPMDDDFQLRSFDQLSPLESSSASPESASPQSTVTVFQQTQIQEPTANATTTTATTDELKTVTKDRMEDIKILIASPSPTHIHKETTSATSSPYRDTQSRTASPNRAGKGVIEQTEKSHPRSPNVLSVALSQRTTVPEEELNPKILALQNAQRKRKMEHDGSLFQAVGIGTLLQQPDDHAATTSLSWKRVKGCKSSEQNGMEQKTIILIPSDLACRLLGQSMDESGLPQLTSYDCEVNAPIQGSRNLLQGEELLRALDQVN
Paired box protein Pax-6 (Homo sapiens), sequence (P26367 whole entry, looked up): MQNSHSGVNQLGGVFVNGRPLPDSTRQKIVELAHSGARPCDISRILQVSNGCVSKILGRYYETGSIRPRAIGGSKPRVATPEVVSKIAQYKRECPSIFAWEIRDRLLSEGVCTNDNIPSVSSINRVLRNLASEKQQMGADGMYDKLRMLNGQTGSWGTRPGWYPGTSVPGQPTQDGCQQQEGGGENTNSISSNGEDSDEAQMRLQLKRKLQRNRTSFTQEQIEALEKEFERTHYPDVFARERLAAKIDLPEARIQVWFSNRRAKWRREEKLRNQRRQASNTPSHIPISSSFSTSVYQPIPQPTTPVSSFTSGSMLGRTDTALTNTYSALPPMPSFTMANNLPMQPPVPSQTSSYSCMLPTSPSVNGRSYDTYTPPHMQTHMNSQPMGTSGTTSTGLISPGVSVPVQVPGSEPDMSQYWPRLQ
Hepatocyte nuclear factor 6 (Homo sapiens), sequence (Q9UBC0 whole entry, looked up, the tested form may be a part): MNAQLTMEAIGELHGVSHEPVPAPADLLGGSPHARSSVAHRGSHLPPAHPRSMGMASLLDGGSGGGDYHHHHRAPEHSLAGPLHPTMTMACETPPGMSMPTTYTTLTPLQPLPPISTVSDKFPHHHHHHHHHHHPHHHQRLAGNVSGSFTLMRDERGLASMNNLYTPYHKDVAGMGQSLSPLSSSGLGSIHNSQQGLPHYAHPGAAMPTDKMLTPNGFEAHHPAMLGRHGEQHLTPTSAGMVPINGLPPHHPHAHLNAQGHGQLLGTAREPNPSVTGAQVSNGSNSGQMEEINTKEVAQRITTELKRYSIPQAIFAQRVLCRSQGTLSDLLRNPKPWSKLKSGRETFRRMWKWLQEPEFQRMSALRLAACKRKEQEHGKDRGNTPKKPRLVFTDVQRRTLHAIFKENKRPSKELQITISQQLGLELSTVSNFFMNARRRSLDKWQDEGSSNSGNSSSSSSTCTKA
Bile acid receptor (Homo sapiens), sequence (Q96RI1 whole entry, looked up): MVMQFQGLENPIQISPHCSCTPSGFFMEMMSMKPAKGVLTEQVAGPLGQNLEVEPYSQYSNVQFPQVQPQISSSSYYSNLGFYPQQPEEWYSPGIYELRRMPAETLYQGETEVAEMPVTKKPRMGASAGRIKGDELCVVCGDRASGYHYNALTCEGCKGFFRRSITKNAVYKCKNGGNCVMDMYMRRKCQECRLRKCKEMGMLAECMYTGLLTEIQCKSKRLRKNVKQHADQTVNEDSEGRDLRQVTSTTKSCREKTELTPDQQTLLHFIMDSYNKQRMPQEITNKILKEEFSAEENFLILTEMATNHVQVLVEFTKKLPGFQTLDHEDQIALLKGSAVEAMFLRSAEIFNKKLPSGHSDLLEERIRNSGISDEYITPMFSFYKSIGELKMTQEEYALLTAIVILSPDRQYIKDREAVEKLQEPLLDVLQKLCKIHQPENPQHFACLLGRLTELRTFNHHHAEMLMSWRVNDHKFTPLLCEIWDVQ
Signal transducer and activator of transcription 3 (Homo sapiens), sequence (P40763 whole entry, looked up): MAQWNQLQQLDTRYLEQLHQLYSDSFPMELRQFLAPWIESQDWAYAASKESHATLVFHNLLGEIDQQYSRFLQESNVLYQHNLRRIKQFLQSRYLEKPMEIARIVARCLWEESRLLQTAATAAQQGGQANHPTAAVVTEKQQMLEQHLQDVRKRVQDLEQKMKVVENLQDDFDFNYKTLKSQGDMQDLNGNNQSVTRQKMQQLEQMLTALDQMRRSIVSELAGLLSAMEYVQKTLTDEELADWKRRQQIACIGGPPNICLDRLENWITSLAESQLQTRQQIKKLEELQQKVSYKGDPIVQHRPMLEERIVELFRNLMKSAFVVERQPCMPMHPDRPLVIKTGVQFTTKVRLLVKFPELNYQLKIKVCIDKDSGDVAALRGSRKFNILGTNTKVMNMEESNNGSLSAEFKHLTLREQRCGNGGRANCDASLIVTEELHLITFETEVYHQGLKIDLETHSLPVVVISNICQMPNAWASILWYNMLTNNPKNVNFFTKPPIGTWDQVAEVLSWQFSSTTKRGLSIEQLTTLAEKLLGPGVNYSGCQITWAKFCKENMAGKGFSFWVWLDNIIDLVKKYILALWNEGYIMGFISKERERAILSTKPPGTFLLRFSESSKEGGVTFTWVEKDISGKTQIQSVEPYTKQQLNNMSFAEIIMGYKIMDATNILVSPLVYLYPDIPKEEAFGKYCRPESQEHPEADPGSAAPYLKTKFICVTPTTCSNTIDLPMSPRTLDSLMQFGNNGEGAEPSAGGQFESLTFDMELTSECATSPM

A word on the AC50: it is the concentration at which the activity in the assay is half-maximal. As to `O=[N+]([O-])c1c(Cl)c(Cl)c(Cl)c(Cl)c1Cl`, the result in test [1], in test [2], in [3], in [4], in [5] and in test [7] was inactive. Besides, the outcome in [10], in test [12], in test [15], in test [16] and in test [17] was inactive. Further, the half-maximal activity concentration (AC50) in test [6] was 37.6 µM (active); in [8], 80.8 µM (active); in test [9], 50 µM (active); in test [11], 50 µM (active); in test [13], 2.32 µM (active); in [14], 10.7 µM (active).

For `COP(=S)(OC)Oc1ccc(SC)c(C)c1`, the result in [1], in test [2], in test [3], in test [4], in test [6] and in test [7] was inactive. The call in test [8], in test [9], in test [11], in [13], in test [15] and in test [16] was inactive. The result in [18] was inactive. For the same compound, the AC50 in test [10] was 39.3 µM (active); in test [12], 10.8 µM (active); in test [14], 53.7 µM (active); in test [17], 24.7 µM (active).

Consider `CCOCN(C(=O)CCl)c1c(C)cccc1CC`, for which the outcome in [1], in [2], in test [3], in [4], in test [6] and in test [7] was inactive. For the same compound, the outcome in [8], in [9], in test [10], in test [11], in [14] and in test [15] was inactive. Further, the result in [16], in test [17] and in [19] was inactive. Further, the AC50 in [12] was 0.468 µM (active).

`CCCN(CCC)c1c([N+](=O)[O-])cc(C(F)(F)F)cc1[N+](=O)[O-]`: the call in test [1], in test [20], in [3], in test [4], in [6] and in [7] was inactive. Besides, the call in [8], in test [9], in test [10], in [11], in test [13] and in test [14] was inactive. For the same compound, the compound was classed as inactive in test [15], in test [16] and in [17]. Also, the AC50 in [12] is 6.82 µM (active).

Source of the values: PubChem BioAssay (EPA / NIEHS).
